# Measurements reported in PubChem BioAssay (NCATS).
# Several values for one entry are separate records, joined by “and”; a condition that tells them apart may be missing. Identical values can stand only once. Values without a mark were called inactive. Inconclusive results are not listed. Activity calls are given as the source filed them. Unless noted, calls follow the shape of the full dose curve.
# Legend:
# [1] = Cell Viability - Jurkat (AID 426;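 active = dose-dependent loss of cell ATP signal giving a full or clear fitted curve, ranked by lower potency value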;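 also: potency is read from the fitted curve at half-maximal effect; cells exposed to compound for 40 hours at 37 °C before ATP read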); conditions: qHTS
# Summary of the method: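 Cytotoxicity was scored as loss of cellular ATP, measured by luciferase-based luminescence, in Jurkat clone E6-1 cells after 40 h compound treatment; tamoxifen and doxorubicin served as positive controls.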
# [2] = biological target: Cytochrome P450 3A4 (Homo sapiens) (UniProt P08684); assay: qHTS Assay for Activators of Cytochrome P450 3A4 (AID 885; active = well fitted curve in the direction sought with a large enough effect; an effect the other way counts as inactive or inconclusive; also: nearly all actives have a fitted effect of over 65% in size); conditions: recombinant CYP3A4, Luciferin-PPXE luminescence, 60 min; series mostly up to 57.1 µM
# Summary of the method: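 Using 20nM recombinant human CYP3A4 in potassium phosphate (200mM), substrate Luciferin-PPXE at 25uM, luminescent luciferin detection followed a 60-min RT NADPH reaction; data scaled to 57 uM ketoconazole.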
# [3] = biological target: Bile acid receptor (Homo sapiens) (UniProt Q96RI1); assay: qHTS assay for small molecule agonists of farnesoid X receptor signaling (AID 588527); conditions: HEK293T FXR-UAS-bla, beta-lactamase ratio, 16 h; stronger effect = higher value;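 also: 0% = vehicle basal and 100% = reference agonist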
# Summary of the method: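 Quantitative HTS used FXR-UAS-bla HEK293T cells with 16 h compound incubation at 37 C. EC50 values came from concentration-response curves normalized to chenodeoxycholic acid.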
# [4] = Confirmation and Secondary Assay for Modulators of Hemoglobin Beta Chain Splicing at IVS2 654 locus (AID 910; active = well fitted curve in the direction sought with a large enough effect; an effect the other way counts as inactive or inconclusive;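 also: HeLa cells stably carrying EGFP split by mutant beta-globin IVS2-654 intron; % of control where 0% means no effect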); conditions: HeLa EGFP-654 splicing reporter, GFP fluorescence, 48 h; series mostly up to 38.3 µM
# Summary of the method: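 HeLa cells stably expressing EGFP interrupted by β-globin IVS2-654 intron, seeded overnight in Opti-MEM/2% FCS, then treated 2 days at 37 °C. Restored splicing read as total peak GFP intensity per well by laser scanning cytometry (488 nm excitation, 500–520 nm emission); 500 nM antisense PNA as control.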
# [5] = Confirmation and Secondary Assay for Modulators of Hemoglobin Beta Chain Splicing at IVS2 705 locus (AID 930; active = well fitted curve in the direction sought with a large enough effect; an effect the other way counts as inactive or inconclusive;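 also: HeLa cells stably expressing the EGFP-705 splicing reporter; GFP fluorescence per well restored by corrected splicing of the IVS2-705 intron in EGFP; % of control where 0% means no effect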); conditions: HeLa EGFP-705 splicing reporter, GFP fluorescence, 48 h; series mostly up to 38.3 µM
# Summary of the method: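 Splice-correction reporter: EGFP cDNA split by beta-globin intron 2 bearing the 705 mutation, stably in HeLa. Compound incubation 2 days, 37C; fluorescent objects 5-250 µm summed per well.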
# [6] = biological target: Ubiquitin carboxyl-terminal hydrolase 1 (Homo sapiens) (UniProt O94782); assay: Inhibitors of USP1/UAF1: Pilot qHTS (AID 504865; active = well fitted curve in the direction sought with a large enough effect; an effect the other way counts as inactive or inconclusive;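 also: rhodamine fluorescence freed from ubiquitin-rhodamine substrate followed over time; top concentration of the series differs between compounds; % is scaled to controls: 0 for no effect and ±100 for the full control effect; nearly all actives have a fitted effect of over 35% in size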); conditions: purified USP1/UAF1, Ub-rhodamine cleavage fluorescence; series mostly up to 114 µM
# Summary of the method: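 In 50mM HEPES pH 7.8 containing 0.5mM EDTA, 1mM TCEP, 0.1 mg/ml BSA and 0.01% Tween-20, 1nM USP1/UAF1 is exposed to compound for 15 min, then Ub-Rho (150nM final) is added and fluorescence is read over time.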
# [7] = biological target: Androgen receptor (Homo sapiens) (UniProt P10275); assay: qHTS assay for small molecule agonists of androgen receptor signaling (AID 588515; active = well fitted curve in the direction sought with a large enough effect in the signal ratio, with a control signal flat; the % refers to the signal ratio; also: % is scaled to controls: 0 for no effect and ±100 for the full control effect); conditions: AR-UAS-bla HEK293, beta-lactamase ratio, agonist 16 h; stronger effect = higher value
# Summary of the method: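 Stimulation of an AR-responsive β-lactamase reporter in GripTite HEK293 cells was measured after 16 h compound exposure at 37 °C, via CCF4 fluorescence after 2 h RT. EC50 from Hill fits, normalized to R1881 at 30 nM.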
# [8] = qHTS assay to identify small molecules that stimulate interleukin-8 (IL-8) secretion (AID 651758; active = well fitted activation curve with a large enough effect in the signal ratio; the % refers to the signal ratio; also: potency is read from the fitted curve at half-maximal effect; as to activation: 0% is about no effect); conditions: HTRF ratio (665/615); series mostly up to 92.2 µM
# Summary of the method: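 Compounds are added to THP-1 cells (2000 per well) and left 16 hrs at 37 C. A labeled anti-IL-8 antibody pair is then added, and IL-8 secretion is measured by time-resolved FRET after 1-3 hrs at room temperature.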
# [9] = biological target: Androgen receptor (Homo sapiens) (UniProt P10275); assay: qHTS assay for small molecule antagonists of androgen receptor signaling (AID 588516; active = well fitted curve in the direction sought with a large enough effect in the signal ratio, with a control signal flat, not every such curve was filed as active; the % refers to the signal ratio; also: % is scaled to controls: 0 for no effect and ±100 for the full control effect); conditions: AR-UAS-bla HEK293, beta-lactamase ratio, antagonist mode, 16 h; series mostly up to 76.8 µM
# Summary of the method: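 Cells were plated and incubated 5 h, compounds added in titration, then R1881 (10 nM final) as agonist. After 16 h at 37 C, CCF4 substrate was loaded for 2 h at room temperature and fluorescence measured.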
# Chain of Bile acid receptor (Homo sapiens) (Q96RI1 whole entry, looked up): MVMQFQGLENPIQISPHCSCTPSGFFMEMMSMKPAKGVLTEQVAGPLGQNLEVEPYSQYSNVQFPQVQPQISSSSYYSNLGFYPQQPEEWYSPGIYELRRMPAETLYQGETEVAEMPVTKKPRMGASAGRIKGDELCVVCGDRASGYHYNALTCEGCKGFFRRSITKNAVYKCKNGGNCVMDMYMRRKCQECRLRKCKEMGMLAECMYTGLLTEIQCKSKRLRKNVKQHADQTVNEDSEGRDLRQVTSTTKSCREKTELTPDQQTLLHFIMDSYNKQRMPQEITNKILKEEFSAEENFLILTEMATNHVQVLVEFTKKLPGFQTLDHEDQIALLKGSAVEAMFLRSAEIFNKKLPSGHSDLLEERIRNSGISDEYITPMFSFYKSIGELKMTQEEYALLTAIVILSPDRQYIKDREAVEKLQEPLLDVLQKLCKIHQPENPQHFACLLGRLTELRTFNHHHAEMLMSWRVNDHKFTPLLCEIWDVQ
# Chain of Cytochrome P450 3A4 (Homo sapiens) (P08684 whole entry, looked up): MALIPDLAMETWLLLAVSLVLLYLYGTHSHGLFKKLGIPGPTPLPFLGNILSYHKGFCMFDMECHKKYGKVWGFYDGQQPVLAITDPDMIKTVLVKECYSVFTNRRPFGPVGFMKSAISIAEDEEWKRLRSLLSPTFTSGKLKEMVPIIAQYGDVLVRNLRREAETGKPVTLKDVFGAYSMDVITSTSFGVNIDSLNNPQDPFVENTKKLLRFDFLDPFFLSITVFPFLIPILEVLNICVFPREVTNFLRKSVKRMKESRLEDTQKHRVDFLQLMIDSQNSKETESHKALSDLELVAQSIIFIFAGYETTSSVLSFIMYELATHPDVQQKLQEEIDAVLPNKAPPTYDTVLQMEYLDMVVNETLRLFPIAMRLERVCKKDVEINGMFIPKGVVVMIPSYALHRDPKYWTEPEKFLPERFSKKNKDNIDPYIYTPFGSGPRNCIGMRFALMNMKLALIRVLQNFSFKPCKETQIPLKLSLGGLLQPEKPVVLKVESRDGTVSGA
# Chain of Androgen receptor (Homo sapiens) (P10275 whole entry, looked up): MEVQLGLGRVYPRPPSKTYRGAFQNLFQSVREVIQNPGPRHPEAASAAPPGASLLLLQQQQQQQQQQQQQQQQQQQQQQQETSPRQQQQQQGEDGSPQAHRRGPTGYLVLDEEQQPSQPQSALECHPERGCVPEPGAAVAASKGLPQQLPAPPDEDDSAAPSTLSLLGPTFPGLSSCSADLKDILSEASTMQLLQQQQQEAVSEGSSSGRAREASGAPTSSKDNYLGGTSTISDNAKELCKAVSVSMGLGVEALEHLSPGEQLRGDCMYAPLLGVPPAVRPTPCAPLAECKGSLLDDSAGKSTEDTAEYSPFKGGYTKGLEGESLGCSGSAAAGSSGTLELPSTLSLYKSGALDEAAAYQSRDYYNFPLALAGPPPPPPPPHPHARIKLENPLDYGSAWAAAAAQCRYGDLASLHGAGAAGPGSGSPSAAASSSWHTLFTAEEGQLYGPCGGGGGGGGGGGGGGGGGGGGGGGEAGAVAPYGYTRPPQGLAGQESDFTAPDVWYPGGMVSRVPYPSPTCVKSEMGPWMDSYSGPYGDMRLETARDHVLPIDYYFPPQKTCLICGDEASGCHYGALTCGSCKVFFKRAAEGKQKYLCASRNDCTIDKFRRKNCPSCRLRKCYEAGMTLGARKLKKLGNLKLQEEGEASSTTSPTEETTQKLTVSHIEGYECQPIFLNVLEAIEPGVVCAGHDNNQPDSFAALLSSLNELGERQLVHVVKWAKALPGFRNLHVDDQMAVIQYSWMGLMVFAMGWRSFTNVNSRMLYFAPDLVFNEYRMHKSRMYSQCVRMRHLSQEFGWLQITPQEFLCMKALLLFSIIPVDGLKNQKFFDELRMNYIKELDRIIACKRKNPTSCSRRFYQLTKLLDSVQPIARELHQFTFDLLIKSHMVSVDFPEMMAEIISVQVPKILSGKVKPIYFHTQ
# Chain of Ubiquitin carboxyl-terminal hydrolase 1 (Homo sapiens) (O94782 whole entry, looked up): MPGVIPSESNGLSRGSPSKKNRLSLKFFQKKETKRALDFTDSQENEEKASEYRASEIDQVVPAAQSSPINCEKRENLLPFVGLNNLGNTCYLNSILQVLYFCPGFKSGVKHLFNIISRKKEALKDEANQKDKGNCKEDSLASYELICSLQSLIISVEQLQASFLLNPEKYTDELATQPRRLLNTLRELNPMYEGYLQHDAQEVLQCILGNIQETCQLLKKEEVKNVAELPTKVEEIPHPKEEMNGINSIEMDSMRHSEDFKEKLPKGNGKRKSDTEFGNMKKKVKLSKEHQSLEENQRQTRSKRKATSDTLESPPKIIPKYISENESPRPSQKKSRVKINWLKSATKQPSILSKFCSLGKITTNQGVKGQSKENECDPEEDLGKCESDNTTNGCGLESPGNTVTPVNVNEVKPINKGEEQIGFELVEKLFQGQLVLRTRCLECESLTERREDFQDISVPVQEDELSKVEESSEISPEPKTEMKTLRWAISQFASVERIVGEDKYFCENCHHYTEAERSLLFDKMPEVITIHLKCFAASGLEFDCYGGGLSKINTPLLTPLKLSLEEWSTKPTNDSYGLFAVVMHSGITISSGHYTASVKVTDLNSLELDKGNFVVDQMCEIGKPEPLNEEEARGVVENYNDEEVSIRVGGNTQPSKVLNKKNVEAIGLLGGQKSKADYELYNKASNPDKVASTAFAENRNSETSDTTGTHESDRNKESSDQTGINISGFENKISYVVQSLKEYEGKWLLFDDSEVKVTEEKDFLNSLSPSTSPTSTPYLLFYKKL
structure (smiles),measurement,setting,value
Cc1ccc2c(c1N)C(=O)c1ccccc1C2=O,Potency,[1],> 92 µM
same,Potency,[2],inactive
same,activation,[3],-0.569% and 1.06%
COP(=S)(OC)SCn1nnc2ccccc2c1=O,Potency,[1],> 92 µM
same,Potency,[2],inactive
same,outcome,[4],inactive
same,outcome,[5],inactive
same,Potency,[6],inactive
same,activation,[7],-9.55% and -1.17%
O=[N+]([O-])c1cc(Cl)c(Cl)c(Cl)c1,activation,[3],-2.43%
CCCC[N+](=O)[O-],activation,[3],-0.886%
ClCCBr,Potency,[8],inactive
Cc1cc(N=Nc2ccccc2C)ccc1N,activation,[7],-4.45%
same,outcome,[9],inactive
same,activation,[3],-3.42% and -2.58%
same,Potency,[8],inactive
CCOC(=O)CBr,activation,[3],0.321%
same,Potency,[8],inactive
c1ccc(N=NNc2ccccc2)cc1,Potency,[1],> 92 µM
C1CC2OC2CC1C1CO1 (configuration not stated),activation,[3],-0.198%
same,Potency,[8],inactive
C(CCOCC1CO1)COCC1CO1 (configuration not stated),activation,[3],-2.57%
CCOP(=S)(OCC)Oc1nc(Cl)c(Cl)cc1Cl,outcome,[4],inactive
same,outcome,[5],inactive
same,activation,[7],5.31% and -6.07%
same,outcome,[9],inactive
Oc1c(Cl)c(Cl)cc(Cl)c1Cl,Potency,[1],49.1 µM (active)
same,activation,[7],-20.1%
same,activation,[3],3.3%
CCN(N=O)C(N)=O,activation,[3],-1.35%
N#CCCCCC#N,Potency,[8],inactive
c1ccc(Nc2ccc(Nc3ccccc3)cc2)cc1,activation,[3],-1.54%
CN1CSC(=S)N(C)C1,Potency,[1],57.6 µM (active)
same,activation,[3],0.811% and -0.41%
CN(C)C(=O)Nc1ccc(Cl)cc1,activation,[3],0.657% and 0.9%
same,Potency,[8],inactive
CC(C)C#N,Potency,[8],inactive
O=c1ccc(=O)[nH][nH]1,Potency,[1],> 92 µM
same,activation,[7],2.82% and 4.44%
same,outcome,[9],inactive
C/C=C/CC#N,activation,[3],-1.31%
same,Potency,[8],inactive
O=Cc1ccc2c(c1)OCO2,activation,[3],0.344%
same,Potency,[8],inactive
CCCCC(CC)COC(=O)c1ccc(C(=O)OCC(CC)CCCC)c(C(=O)OCC(CC)CCCC)c1 (configuration not stated),activation,[7],-4.73%
CC(C)OS(C)(=O)=O,activation,[3],-3.78%
same,Potency,[8],inactive
CCCCOC(C)=O,activation,[3],1.21%
Cc1ccc([N+](=O)[O-])cc1,Potency,[8],inactive
CC(C)[N+](=O)[O-],activation,[3],-1.29%
same,Potency,[8],inactive
CN(C)c1ccc(N)cc1,Potency,[1],72.8 µM (active)
same,Potency,[2],inactive
same,activation,[7],-5.02%
Nc1cc(Cl)ccc1Cl,Potency,[1],> 92 µM
ClC(Br)Br,Potency,[1],> 92 µM
same,Potency,[8],inactive
C=C(C)CCl,Potency,[1],> 92 µM
same,activation,[7],8.69%
same,outcome,[9],inactive
NC1CCC(CC2CCC(N)CC2)CC1 (configuration not stated),Potency,[1],> 92 µM
CN(C)C(=O)Nc1cccc(C(F)(F)F)c1,Potency,[8],inactive
O=[N+]([O-])c1ccc(O)c([N+](=O)[O-])c1,outcome,[4],inactive
same,outcome,[5],inactive
same,Potency,[6],inactive
same,outcome,[9],inactive
same,Potency,[8],inactive
ClC(Cl)(Cl)C(Cl)(Cl)Cl,Potency,[8],inactive
Nc1cccc(Cl)c1,Potency,[1],> 92 µM
CCN(CC)CCO,Potency,[1],> 92 µM
Nc1cccc2ccccc12,Potency,[2],inactive
same,Potency,[8],inactive
C=CC(=O)OC,Potency,[1],> 92 µM
same,activation,[3],1.11%
Clc1ccc(C(Cl)(Cl)Cl)cc1Cl,Potency,[1],> 92 µM
BrCC(Br)(Br)Br,activation,[7],1.19%
same,activation,[3],-2.57%
same,Potency,[8],42.2 µM (active)
Oc1cc(Cl)c(Cl)c(Cl)c1Cl,Potency,[1],54.1 µM (active)
O=C(O)CBr,Potency,[1],> 92 µM
same,Potency,[8],inactive
O=C(O)C(Br)Br,activation,[3],-1.44%
CCOC(=O)CC(SP(=O)(OC)OC)C(=O)OCC (configuration not stated),Potency,[2],inactive
same,activation,[3],-1.01% and 1.76%
N#CC(O)c1ccccc1 (configuration not stated),Potency,[1],> 92 µM
same,activation,[3],-0.559%
same,Potency,[8],inactive
